# Results from the supplement of paper PMC10338343.
# ± gives the standard deviation. Whole data set: some 8,200 sequences, median “pre-steady-state target cleavage rate” near 0.024, cut for the highest 2% near 1.3. The entries come from a sample that favours the highest values as a whole.
# Tested on: MIWI (PIWIL1) piRISC loaded with L1MC piRNA (30 nt)
# Assay: pre-steady-state target cleavage rate (min^-1); MIWI and MILI are mouse PIWI proteins and EfPiwi is from a freshwater sponge; tags in brackets are library labels; higher = faster piRNA-guided slicing of the target
# Conditions: guide: L1MC piRNA 5'p-UAACUAAAUACUAUGCAAGCUGUAGGUCCU
# In short: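 At 33 °C in HEPES–potassium acetate buffer, a transcribed, DNA-blocked target RNA library […] was exposed for 0–8 or 0–960 min to 1 nM active affinity-purified piRISC carrying a single synthetic guide, with or without 500 nM GTSF1 partner protein. Uncleaved targets were sequenced and normalised to depth and to weakly complementary targets. With three trials pooled and k3 capped at 0.0001 min^-1, a burst-and-steady-state fit produced the pre-steady-state cleavage rate.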
# [1] = auxiliary factor: 500 nM mouse GTSF1
# [2] = auxiliary factor: none (no GTSF1)
# 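Further: 1 nM active piRISC with 0.1 nM target library at 33 °C single turnover.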
Sequence,pre-steady-state target cleavage rate [1],pre-steady-state target cleavage rate [2]
UGUGACCUACAGCUUGCAUAGUAUUUAGUUA,1.45 ± 0.063,0.0959 ± 0.018
UCCUGGUUGUGCUUGCAUAGUAUUUAGUUA,0.584 ± 0.032,0.0455 ± 0.0097
UCCUGCUACAGCUUGCUUAGUAUAUAGUUA,0.404 ± 0.038,0.0128 ± 0.0044
UCCUGCUUACAGCUUGCAUAGUAUUUAGUUA,1.48 ± 0.13,0.0826 ± 0.02
UGCACCUACACCUUGCAUAGUAUUUAGUUA,0.967 ± 0.059,0.0415 ± 0.0067
AGCACCUACAGCAUGCAUAGUAUUUAGUUA,1.02 ± 0.13,0.0663 ± 0.022
UCCUGGAGCAGCUUGCAUAGUAUUUAGUUA,1.13 ± 0.044,0.0692 ± 0.013
UCCUCCUACAGCUUGGCAUAGUAUUUAGUUA,0.831 ± 0.11,0.0114 ± 0.0021
UCGACCUACAGCUUGCAUAGUAUUGAGUUA,0.499 ± 0.042,0.0477 ± 0.0089
AGGACCAACAGCUUGCAUUGUAUUUAGUUA,0.923 ± 0.044,0.0356 ± 0.0086
UGGACCUACAGCUGCAUAGUAUUUAGUUA,1.37 ± 0.11,0.00982 ± 0.0031
UCCAUCCUACAGCUUGCAUAGUAUUUAGUUA,0.558 ± 0.029,0.0561 ± 0.0096
UGGACCUAGUGCUUGCAUAGUAUUUAGUUA,0.979 ± 0.061,0.0419 ± 0.0095
UCCUGGAACAGCAUGCAUAGUAUUUAGUAA,0.695 ± 0.061,0.0107 ± 0.0026
AGGACCAACAGCUUCCAUAGUAUUUAGUUA,0.0962 ± 0.019,0.00538 ± 0.0017
UCUACCUACAGCUUGCAUAGUAUUUAGUUA,1.4 ± 0.043,0.0731 ± 0.013
UCGACCUACAGCUUGCAUAGUAUUUAGCUUA,0.375 ± 0.05,0.0283 ± 0.0087
UCCUGGAUGUGCUUGCAUAGUAUUUUGAAA,0.0177 ± 0.0092,0.00406 ± 0.0024
UCCUGGAACAGCUUGCUUAGUAAUUAGUUA,0.485 ± 0.041,0.0141 ± 0.0051
AGGACCUAAGCUUGCAUAGUAUUUAGUUA,1.05 ± 0.071,0.0685 ± 0.013
UCCUGCAACAGCUUCCAUAGUAUUUAGUUA,0.0524 ± 0.015,

Sequence,pre-steady-state target cleavage rate [1],pre-steady-state target cleavage rate [2]
UGGACCUACAGUUGCAUAGUAUUUAGUUA,1.06 ± 0.094,0.00944 ± 0.0032
UCCUGGAUGUGCUUGGAUACUAUUUAGUUA,0.031 ± 0.011,0.0033 ± 0.0029
UCCUGGAUGAGCUUGAAUAGUAUUUAGUUA,0.944 ± 0.045,0.0233 ± 0.007
UGGACCCACAGCUUGCAUAGUAUUUAGUUA,1.43 ± 0.091,0.0699 ± 0.011
UGGACCCUACAGCUUGCAUAGUAUUUAGUUA,1.42 ± 0.074,0.0808 ± 0.015
UCCUGGAACAGGUAGCAUAGUAUUUAGUUA,0.266 ± 0.026,0.00407 ± 0.0017
UCCUGCUACAGCUUGCUUAGAAUUUAGUUA,0.247 ± 0.026,0.00845 ± 0.0029
UCGACUCUACAGCUUGCAUAGUAUUUAGUUA,1.48 ± 0.06,0.0579 ± 0.0096
AGGACCUACACCUUGGAUAGUAUUUAGUUA,0.817 ± 0.061,0.0497 ± 0.0086
UCCACCUACAGCUUGCAUAGUAUAAUCAAA,0.327 ± 0.056,
UCCACCUACAGCUUUGCAUAGUAUUUAGUUA,0.885 ± 0.054,0.0278 ± 0.0062
UCGACCUACAGGUUGCAAAGUAUUUAGUUA,1.33 ± 0.054,0.0193 ± 0.0046
AGGAUCCUACAGCUUGCAUAGUAUUUAGUUA,1.4 ± 0.068,0.118 ± 0.023
UCCUCCAACAGCUUGCAUAGUAUUUAGUUA,1.37 ± 0.041,0.0735 ± 0.013
UCCUCCUACAGGUUGCAAAGUAUUUAGUUA,1.29 ± 0.06,0.0159 ± 0.0033
AGGACCUAGAGCUUGCAUAGUAUUUUCAAA,0.0396 ± 0.013,
UCCUGGAACAGCUUGCAUAGUUUUUAGUAA,0.191 ± 0.025,0.0332 ± 0.01
AAGGACCUACAGCUUGCAUAGUAUUUAGUUA,1.29 ± 0.071,0.0755 ± 0.014
AGGACCUACAGCUUGCAUAGUAAAAACAAA,0.268 ± 0.068,
UCCUGGAUCAGCUAGCAUAGUAUUUAGAUA,0.226 ± 0.026,0.00546 ± 0.0022
UCCUGGAUGUCGAUGCAUAGUAUUUAGUUA [g2:g17:cont:t1A],0.0169 ± 0.005,

Sequence,pre-steady-state target cleavage rate [1],pre-steady-state target cleavage rate [2]
ACGACCUACAGCUAGCAUAGUAUUUAGUUA,1.3 ± 0.052,0.0406 ± 0.0091
UCCUGCUACAGCUUGCUAUAGUAUUUAGUUA,0.0317 ± 0.011,
UCCUCCUACAGCUUGCAAAGUAUUUAGUUA,1.14 ± 0.039,0.0317 ± 0.0066
UCCUGGAACAGCUUGCAUAAUAUUUAGUUA,0.559 ± 0.045,0.0418 ± 0.0079
UCCUGCUACAGCUACCAUAGUAUUUAGUUA,0.337 ± 0.032,
UCCUGGUACAGCUUGCAUACAAUUUAGUAA,0.0076 ± 0.0052,
UCCUGCUACAGCUUGCAUAGUAUUUAGUUA [g2:g25:cont:t1A],0.864 ± 0.042,0.0585 ± 0.01
UCCUGCAACAGCUUGCAAAGUAUUUAGUUA,1.32 ± 0.076,0.0463 ± 0.01
UCCUGGUACAGUUUGCAUAGUAUUUAGUUA,0.706 ± 0.044,0.0392 ± 0.0063
UGGACCUACAGCUUGCAUAGUAUUAUAGUUA,1.24 ± 0.062,0.052 ± 0.011
UCCUGGAACAGCUUGCAAAGUAUAUAGUUA,0.459 ± 0.037,0.0164 ± 0.0061
UCCUGGAACAGCUUGCAUUGUAAUUAGUUA,0.375 ± 0.032,0.018 ± 0.006
UCGACCUACAGCUUGCAUGUAUUUAGUUA,0.479 ± 0.05,0.00292 ± 0.0025
AGGACCUACAGCUCUGCAUAGUAUUUAGUUA,1.56 ± 0.1,0.0543 ± 0.014
UCCUGGAUGUGCUUGCAUAGUAAUUAGUUA,0.0816 ± 0.011,0.0162 ± 0.0045
UCCUGGAUGUCGAACGAUAGUAUUUAGUUUA,< 0.0001,
UCCUGGAUCAGCUAUGCAUAGUAUUUAGUUA,1.04 ± 0.073,0.0161 ± 0.0043
UCCACCUAGAGCUAGCAUAGUAUUUAGUUA,0.339 ± 0.042,0.0098 ± 0.0019
UCCUGCUACAGCAUGCAUAGUAUUUAGUUA,1.21 ± 0.086,0.0207 ± 0.0053
UCCUGCUACAGCUUGGAAAGUAUUUAGUUA,0.903 ± 0.053,0.00754 ± 0.0024
UUGACCUACAGCUUGCAUAGUAUUUAGUUA,1.16 ± 0.061,0.0724 ± 0.012
